# Bioassay records: PubChem BioAssay, National Center for Advancing Translational Sciences (NCATS)
# Compounds with a hit are over-represented: about 7.3% of the library has one in this group of screens.
# ELG1 genotoxic: genotoxicity induction in ELG1-luciferase HEK293T cells; AID 504466; hit rate 1.3% among 330,000; HEK293T ELG1-luciferase reporter, luminescence, 16 h; Potency, µM (top dose mostly 46 µM), without a hit: top-dose activity change, positive = activation, hits mostly activators; also: % of control where 0% means no effect; nearly all actives have a fitted effect of over 60% in size
#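 HEK293T cells expressing luciferase-tagged ELG1 were exposed to compound or DMSO vehicle for 16 hr at 37 °C and 5% CO2. Luciferase activity was then measured with ONE-Glo after 30 min at room temperature.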
# p53 reactivator: mutant p53 re-activation in reporter cells. H1299 p53-A138V BP100-luciferase reporter, luminescence, 24 h. Potency, µM (titrated, usually from 92.2 µM), for inactives: top-dose activity change, positive = activation, most hits filed as activators. hit rate 0.063% among 320,000; also: % of control where 0% means no effect; nearly all actives have a fitted effect of over 45% in size
#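 H1299 (p53-null), stable ts p53-A138V + BP100-Luc; 1000 cells/well, Opti-MEM/10% FBS; cpd 4 pt, 1:5; 24 h, 37 deg C, 5% CO2; detection reagent 10 min RT; luminescence.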
# NPC1 prom act: NPC1 promoter activation; Huh7 NPC1 promoter luciferase reporter, 24 h; Potency, µM (highest dose often 9.22 µM), for inactives: at the top dose activation, most hits filed as activators; hit rate 2.4% among 320,000; AID 485313; also: % of control where 0% means no effect; nearly all actives have a fitted effect of over 60% in size
#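 Readout is luciferase luminescence, reflecting NPC1 promoter activation in stably transfected Huh7 cells after 24 h compound exposure at 37 °C in reduced-serum medium with 10% FBS.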
# SMN2 splice enh: increases expression of the SMN2 splice variant; HEK293 SMN2-luciferase splicing reporter, luminescence, 30-36 h; Potency, µM (doses to about 46.1 µM), without a hit: top-dose activity change, positive = activation, most hits filed as activators; hit rate 2.8% among 210,000; also: % of control where 0% means no effect; nearly all actives have a fitted effect of over 55% in size
#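 qHTS luciferase splicing reporter: luminescence rises when SMN2 exon 7 is included in transfected HEK293 cells. Compound exposure lasted 30-36 h at 37C, with 4.5 mM final sodium butyrate as control, followed by a ONE-Glo read.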
# FLuc counter: firefly luciferase modulation, counter-screen for miR-21 project. P08659. purified FLuc, Km substrates, luminescence inhibition. hit rate 6.9% among 360,000. Potency, µM (doses to about 57.5 µM), for the others: top-dose activity change, negative = inhibition, actives largely listed as inhibitors. AID 588342;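 also: plate controls were vehicle for no effect and reference inhibitor for full effect; nearly all actives have a fitted effect of over 55% in size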
# Target sequence (P08659 whole entry, looked up): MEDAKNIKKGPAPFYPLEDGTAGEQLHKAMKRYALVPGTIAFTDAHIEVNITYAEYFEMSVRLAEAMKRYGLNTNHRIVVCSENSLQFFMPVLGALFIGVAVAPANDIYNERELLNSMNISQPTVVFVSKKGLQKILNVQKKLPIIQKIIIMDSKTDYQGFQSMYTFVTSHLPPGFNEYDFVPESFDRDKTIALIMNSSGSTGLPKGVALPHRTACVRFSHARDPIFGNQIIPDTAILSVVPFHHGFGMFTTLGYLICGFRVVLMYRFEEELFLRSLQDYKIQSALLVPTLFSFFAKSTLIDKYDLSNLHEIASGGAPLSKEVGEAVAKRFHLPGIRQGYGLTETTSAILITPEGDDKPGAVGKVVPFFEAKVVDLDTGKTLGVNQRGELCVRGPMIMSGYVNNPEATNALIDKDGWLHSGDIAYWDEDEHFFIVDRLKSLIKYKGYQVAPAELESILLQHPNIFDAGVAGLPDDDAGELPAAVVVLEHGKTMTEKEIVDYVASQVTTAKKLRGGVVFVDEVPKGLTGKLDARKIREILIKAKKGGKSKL
#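 Purified P. pyralis luciferase, 10 nM final, with Km-level 10 uM D-luciferin and 10 uM ATP in 50 mM Tris acetate pH 7.5, 10 mM Mg acetate, 0.01% Tween-20, 0.05% BSA; 6-point qHTS titration about 60 µM downward; luminescence read.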
# Rab9 promoter act: activators of Rab9 promoter. AID 485297. hit rate 2.8% among 320,000. Huh7 Rab9 promoter-luciferase reporter, luminescence, 24 h. Potency, µM (doses to about 9.22 µM), inactives show top-dose activation, negative = inhibition, actives largely listed as activators; also: % of control where 0% means no effect; nearly all actives have a fitted effect of over 60% in size
#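 Quantitative HTS format; Huh7 Rab9-luciferase reporter cells (1500/well) receive compound 2 h post-plating, incubate 24 h at 37 °C, then get luciferase reagent for 10 min before luminescence reading.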
# The depositor's hits bear a star; ? = inconclusive; . = no result shown; [ ] = another dose, or the depositor's remark. Calls follow the shape of the dose curve; as a rule, active = well fitted curve in the direction sought with a large enough effect; inconclusive = small, poorly fitted or top-dose-only effect, or another doubt; inactive = no such curve, though single readings can be large; an effect the other way counts as inactive or inconclusive. Potency is read from the fitted curve at half-maximal effect.
SMILES,ELG1 genotoxic,p53 reactivator,NPC1 prom act,SMN2 splice enh,FLuc counter,Rab9 promoter act
Oc1c(Br)cc(C2N=C(c3ccccc3)NO2)cc1Br (stereo unspecified),18.9%,13.4%,17.8%,-19.8%,16.9µM*,7.7%
CN1CCN(c2ccc(NC(=O)c3ccc(-c4ccc(Cl)cc4)o3)cc2)CC1,-11.1%,-19.3%,1.7%,.,23.9µM*,-0.5%
CC1CCC(NC(=O)c2ccc3c(c2)N(Cc2ccccc2F)C(=O)c2ccccc2S3)CC1 (stereo unspecified),.,.,.,.,1.4%,.
O=C(NC(=S)Nc1ccc(Br)cc1)C1CCC1,?,?,22.8%,.,19µM*,17.0%
Cc1ccc(NC(=O)Nc2cccs2)nc1,?,16.7%,3.98µM*,?,21.3µM*,2.24µM*
COc1ccc(/C=C/c2nnc(NC(=O)c3ccco3)s2)cc1,6.9%,8.7%,-7.7%,.,2.69µM*,-1.6%
O=C(N/N=C/c1c(Cl)cccc1Cl)c1n[nH]c2c1CCCC2,?,?,2.82µM*,17.8µM*,6.75µM*,2.82µM*
O=C(O)c1ccc(N/N=C/c2ccnc3ccccc23)cc1,?,1.9%,0.562µM*,.,1.35µM*,?
O/N=C\c1ccc(-c2ccccc2)o1,15.3%,?,21.9%,12.6µM*,13.5µM*,23.8%
CC[C@H]1NC(=O)c2cc(S(N)(=O)=O)c(Cl)cc2N1,.,.,.,-1.1%[20.6 µM],.,.
CNC(=O)c1ccc(NC(=O)c2nsc3ccccc23)cc1,.,.,.,2µM*,1.51µM*,.
COCCNC(=O)CCCn1c(=O)[nH]c2ccsc2c1=O,.,.,.,-2.0%,-0.7%,.
Cn1c(CCC(=O)Nc2ccc(F)cc2)nc2cc(S(=O)(=O)N3CCOCC3)ccc21,-10.4%,-7.0%,-1.3%,.,2.9%,-6.3%
Cc1ccc(NC(CC(=O)c2ccccc2)C(=O)O)cc1Cl (stereo unspecified),?,?,10.1%,.,2.13µM*,?
CC(=O)c1ccc(N/C=C/C(=O)c2ccc(Br)cc2)cc1,6.51µM*,1.7%,2.82µM*,.,-4.6%,3.98µM*
CC(=O)Nc1ccc(NC(=O)C2Cc3ccccc3N2C(=O)c2ccccc2)cc1 (stereo unspecified),.,.,.,.,-4.6%,.
Cn1cnc(S(=O)(=O)N2CCC(C(=O)Nc3ccc(Cl)c(C(F)(F)F)c3)CC2)c1,.,.,.,.,5.6%,.
Fc1ccc(-c2cc(-c3nc(-c4cccc(Cl)c4)no3)[nH]n2)cc1,.,.,.,.,-1.1%,.
Cc1nc2c(-c3ccccc3)c(C)nn2c(C)c1CCC(=O)NCc1ccc(Cl)cc1,.,.,.,-2.6%,-1.3%,.
O=C(Nc1ccc(-c2nc3ccccc3[nH]2)cc1)C1CCCO1 (stereo unspecified),0.411µM*,21.1%,0.355µM*,2.24µM*,1.2µM*,0.316µM*
COc1ccc(C2C(=O)N(C3CCC(C)CC3)CC(=O)N2CCc2ccccc2)cc1OC (stereo unspecified),.,.,.,.,-0.1%,.
CC1CCCC(C)N1C(=O)COC(=O)CNC(=O)c1sc2ccccc2c1Cl (stereo unspecified),1.4%,-3.6%,-3.6%,.,?,-1.8%
COc1ccccc1CNC(=O)CS(=O)(=O)c1ccc(C)cc1,1.4%,4.9%,4.7%,.,5.7%,13.8%
Cc1ccc(C2(c3ccccc3)NC(=O)N(CC(=O)NCc3ccco3)C2=O)cc1C (stereo unspecified),-0.2%,-11.2%,0.0%,.,-0.2%,7.6%
Cc1cc(C)cc(OCC(=O)Nc2cccc(C(=O)O)c2)c1,26.9%,?,?,?,15.1µM*,?
SMILES,ELG1 genotoxic,p53 reactivator,NPC1 prom act,SMN2 splice enh,FLuc counter,Rab9 promoter act
Nc1n[nH]c(=S)n1/N=C1/C(=O)Nc2ccccc21,0.0%,6.9%,-0.2%,5.6%,15.1µM*,-2.3%
CC(/C=N/NC(=O)c1nn(C)c(C)c1Br)=C\c1ccccc1,?,?,?,.,1.9µM*,3.55µM*
Cc1ccc(S(=O)(=O)N2CCN(Cc3noc(CCC(=O)N4CCCCC4)n3)CC2)c(C)c1,.,.,.,.,-1.7%,.
O=C(NCCCCCCNC(=O)ON=C1CCCCC1)ON=C1CCCCC1,.,.,.,-15.3%,.,.
COc1ccccc1NC(=O)CSc1nnc(NC(=O)c2ccco2)s1,13.9%,-2.9%,-1.3%,.,15.1µM*,7.7%
Cn1c(SCC(=O)Nc2ccccc2Cl)nnc1C1CC1,-9.9%,0.8%,2.4%,.,-2.9%,0.2%
COc1ccc2c(c1)O/C(=C\c1ccccc1C)C2=O,14.4%,?,29.2%,.,13.5µM*,?
CCOc1ccc(NC(=O)c2cccs2)c([N+](=O)[O-])c1,?,?,?,7.08µM*,?,1.58µM*
Cc1cccc(-n2c(CCCN3C(=O)c4ccccc4C3=O)nc3ccccc3c2=O)n1,23.1µM*,1.1%,-1.8%,0.0%,7.1%,14.1%
O=C(c1ccco1)N1CCn2c1nc1ccccc12,?,28.2%,?,11.2µM*,?,?
CC(C)NC(=O)c1cnc2sc(N3CCCCCC3)nn2c1=O,.,.,.,.,4.3%,.
Cc1cc(C=C2C(=O)c3ccccc3C2=O)c(C)n1-c1ccc(Cl)cc1,4.61µM*,17.3%,8.0%,-60.1%,0.675µM*,3.5%
COc1ccc(CNC(=O)COC(=O)c2cccs2)cc1,1.9%,10.5%,-0.4%,.,23.9µM*,-5.6%
O=C(NCC(c1cccs1)S(=O)(=O)c1ccccc1)c1ccc(C(F)(F)F)cc1 (stereo unspecified),.,.,.,.,1.8%,.
CCN(CC)Cc1c(O)ccc2c(=O)c(-c3ccc4c(c3)OCCO4)coc12,3.8%,-13.5%,2.4%,-5.6%,2.1%,-10.5%
O=C1NC(=Nc2ccccc2)S/C1=C\c1cccs1,?,19.2%,3.16µM*,.,12µM*,3.16µM*
CC1CCN(c2ccc(NC(=O)C3CCCN3S(=O)(=O)c3ccc(F)cc3)cc2)CC1 (stereo unspecified),-0.6%,7.6%,-3.1%,.,?,1.6%
O=C(N/N=C1\CCc2ccccc21)c1ccncc1,?,?,?,20µM*,21.3µM*,?
O=C(CN1C(=O)c2ccccc2S1(=O)=O)N1CCN(c2ccccc2F)CC1,0.0%,0.6%,3.0%,-5.4%,?,9.3%
Nc1c(C(=O)NC2CCCC2)sc2nc(-c3cccs3)ccc12,?,19.1%,14.3%,19.9%,-19.2%,13.3%
Cc1ccc(/C=N/N2C(=O)c3ccccc3NC2c2ccc(C)cc2)cc1 (stereo unspecified),?,?,26.1%,12.6µM*,?,?
COc1ccc(NC(=O)Nc2ccccn2)cc1OC,?,11.9%,24.3%,.,19µM*,19.5%
CCc1ccc(NC(=O)CSc2nc3ccccc3nc2N2CCCCC2)cc1,19.5%,25.5%,-4.8%,.,?,13.2%
O=C1CC2(CCN(C(=O)c3cccc(Br)c3)CC2)Oc2ccccc21,-2.6%,-1.0%,-0.9%,.,0.8%,-0.6%
